Shown are actives, neighbours in structure and some others; about 11% of the full set was active somewhere.
PNC inhibitor: High Content Assay for Compounds that inhibit the Assembly of the Perinucleolar Compartment. activity change (PNC), negative = inhibition, % at 10 µM. PC3M PTB-GFP, PNC prevalence imaging, 16 h; active compounds read low. actives 3.1% (n = 140,000);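 active = readout at or below -70, meaning at least 70% loss of cells showing the perinucleolar compartment, a nuclear body marking cancer cells; inconclusive = readout between -30 and a set limit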;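 also: plate controls were DMSO wells for no effect and camptothecin positive control wells for full effect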
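Compounds are pinned in duplicate onto adhered PC3M cells stably expressing GFP-tagged PTB and incubated 16 h at 37 C. Cells are then fixed, nuclei stained with Hoechst, and PNC-positive cells counted.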
HPGD inh: qHTS Assay for Inhibitors of HPGD (15-Hydroxyprostaglandin Dehydrogenase); purified HPGD, NADH fluorescence kinetic, PGE2 substrate; Potency, µM, inactives show at the highest dose activity change, negative = inhibition, most hits filed as inhibitors; AID 894, 2007; actives 4.3% (n = 150,000); also: potency is read from the fitted curve at half-maximal effect
Target sequence (P15428 whole entry, looked up): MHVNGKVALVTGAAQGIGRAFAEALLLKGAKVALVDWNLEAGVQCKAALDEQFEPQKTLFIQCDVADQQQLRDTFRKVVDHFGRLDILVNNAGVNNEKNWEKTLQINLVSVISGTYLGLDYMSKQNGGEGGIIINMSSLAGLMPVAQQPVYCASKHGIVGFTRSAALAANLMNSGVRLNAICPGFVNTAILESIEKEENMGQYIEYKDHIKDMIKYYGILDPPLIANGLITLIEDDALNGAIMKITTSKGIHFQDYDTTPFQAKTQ
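NADH formation kinetics: reaction with 30 uM PGE2 and 1 mM NAD+ (final), 20 nM enzyme, Tris-HCl pH 8 with Tween 20, after 15 min compound preincubation at room temperature. Fluorescence change, last versus first of five reads.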
ALDH1A1 block: qHTS Assay for Inhibitors of Aldehyde Dehydrogenase 1 (ALDH1A1); Aldehyde dehydrogenase 1A1 (Homo sapiens), P00352; Purified ALDH1A1, NADH fluorescence, propionaldehyde substrate; Potency, µM (doses to about 75.3 µM), for inactives: top-dose activity, negative = inhibition, hits mostly inhibitors; actives 7.3% (n = 220,000); AID 1030, 2008;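 also: potency is read from the fitted curve at half-maximal effect; plate controls were no enzyme wells and a reference inhibitor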
* marks the source's active call; other numbers are inactive results; ? = inconclusive; . = not tested or not shown; [ ] = dose if it differs, or a comment. Unless noted, calls follow the shape of the dose curve; as a rule, active = well fitted inhibition curve with a large enough effect (not every such curve was filed as active); inconclusive = small, poorly fitted or top-dose-only effect, or another doubt; inactive = no such curve, though single readings can be large or run the other way. Unless noted, % is scaled to controls: 0 for no effect and ±100 for the full control effect.

SMILES	PNC inhibitor	HPGD inh	ALDH1A1 block
O=C1C2C3C=CC(CNS(=O)(=O)c4ccccc4[N+](=O)[O-])(O3)C2C(=O)N1c1ccccc1 (configuration not stated)	.	.	0.89µM*
CC[C@H](C)[C@@H](NC(=O)O[C@H]1C(=O)c2ccc(OC)cc2O[C@@H]1c1ccc2c(c1)OCO2)C(=O)OC	.	0%	2%
COc1ccc(C(=O)Cc2ccccc2)cc1OC	-84*	-2%	-9%
CCCOc1cccc(OCCSc2nc(C)cc(=O)[nH]2)c1	-86*	-21%	-10%
O=C(CSc1ncnc2ccccc12)Nc1ccc2c(c1)OCCO2	.	.	-3%
CCOc1ccc(/C(O)=C/C(=O)C(=O)Nc2ccc(S(=O)(=O)NC(C)=O)cc2)cc1	-4	-19%	-6%
CCOc1ccc2nc(NC(=O)c3cnc(C)cn3)sc2c1	22	-6%	8%
O=C(Nc1nncs1)c1cccnc1Cl	?	-7%	-1%
COc1ccccc1-n1cnnc1SCC(=O)c1ccc[nH]1	-11	-4%	?
O=C(CSc1nc2ccccc2c(=O)n1-c1ccccc1)N/N=C/C=C/c1ccccc1[N+](=O)[O-]	.	.	2.8µM*
Cc1nc2cc(NC(=O)Nc3ccc(Br)cc3)ccc2o1	.	.	15%
O=C(/C=C/c1ccc([N+](=O)[O-])cc1)N(c1ccccn1)C1CCCCC1	.	.	13µM*
O=C(NCCO)c1ccc2[nH]c3c(c2c1)CCCC3	-18	-11%	4%
Cc1cc2cc(CNC(=O)c3ccc(S(=O)(=O)N4CCCCC4)cc3)ccc2n1C	-1	-14%	?
Cc1noc(C)c1C(=O)Nc1sc2c(c1C(N)=O)CCCCC2	?	?	7.9µM*
CC1(C)CC(=O)C(C2(O)C(=O)N(Cc3ccccc3)c3ccccc32)CO1 (configuration not stated)	50	-7%	0.032µM*
CCN(C(=O)Nc1ccccc1)c1ccccc1	31	-14%	6%
O=c1nc2ccccc2c2n1CC(CN1CCN(C(c3ccccc3)c3ccccc3)CC1)N2 (configuration not stated)	.	.	4%
CCN(CC)S(=O)(=O)c1ccc2c(c1)nc(SCn1nnc3ccccc3c1=O)n2CC	29	-16%	10µM*
O=C(CCc1ccccc1)NCCSCc1c(F)cccc1Cl	?	5µM*	-5%
COc1ccc(C)cc1-n1nnnc1SCC(=O)NNC(=O)c1ccc([N+](=O)[O-])cc1	-22	-19%	3.2µM*
CCOC(=O)c1oc2cc(O)ccc2c(=O)c1-c1ccccc1OC	47	-13%	?
COc1ccccc1NC(=O)CNC(=O)c1ccccc1	18	-18%	3%
N=c1c2c(-c3ccccc3)c(-c3ccccc3)n(Cc3ccco3)c2ncn1CCCN1CCOCC1	.	.	8%
NNC(=O)c1ccc(COc2ccc3c(c2)CCC3)o1	2	-1%	7.9µM*
SMILES	PNC inhibitor	HPGD inh	ALDH1A1 block
C=CCOC(=O)c1[nH]c2c(c1C)C(=O)CC(c1cc(OC)c(OC)c(OC)c1)C2 (configuration not stated)	-17	-2%	?
COc1ccc(Cc2nnc(NC(=O)c3c(-c4ccccc4)noc3C)s2)cc1OC	10	-26%	32µM*
Cc1cc(OCC(=O)C(C)(C)C)c2c(C)c(C)c(=O)oc2c1	-100*	10%	?
Cc1nc2c(Br)c(C)nn2c2c1CCC2	.	.	1%
Cn1c(=O)c2c(ncn2CN2CCN(Cn3cnc4c3c(=O)n(C)c(=O)n4C)CC2)n(C)c1=O	.	0%	8%[13.5 µM]
Cc1ccc(N2C(=O)CC(N(CCc3ccccc3)C(=S)Nc3ccc(N(C)C)cc3)C2=O)cc1 (configuration not stated)	34	-15%	28µM*
Cc1ccc(OC(C)c2nnc(N)s2)cc1Cl (configuration not stated)	-14	-9%	-6%
CNc1ccc(/C=C/C(=O)c2cccc3ccccc23)cc1[N+](=O)[O-]	7	-12%	?
CC1(C(=O)NCc2ccc(Cl)c(Cl)c2)Oc2cccnc2NC1=O (configuration not stated)	.	.	11%
N#Cc1c(-c2ccc(Cl)cc2)ccnc1N1CCOCC1	.	.	13%
CC(C)CC(C(=O)OCC(=O)c1c(N)n(C)c(=O)n(C)c1=O)N1C(=O)C2CC=CCC2C1=O (configuration not stated)	.	.	3%
OCCC1CN(Cc2ccc3c(c2)CCO3)CCN1Cc1ccc(F)cc1 (configuration not stated)	.	.	-10%
COc1cccc(C2(O)CC(C(F)(F)F)=NN2C(=O)c2ccccn2)c1 (configuration not stated)	.	.	-12%
O=C(NC1CCCC1)C(c1ccncc1)N(Cc1ccccc1)C(=O)c1ccc(-c2ccccc2)[nH]1 (configuration not stated)	?	-20%	22µM*
CC(=O)Nc1ccc(NC(=O)C(C)OC(=O)CNC(=O)c2sc3ccccc3c2Cl)cc1 (configuration not stated)	19	-13%	3%
Cn1c(SCC(=O)N2CCCC2=O)nnc1-c1ccccc1F	.	.	0%
Cc1c(C(=O)OC(C)C)sc(N)c1C(=O)OC(C)C	9	22µM*	?
Cc1ccccc1OCC(O)Cn1c(NCc2ccccc2)nc2c1c(=O)[nH]c(=O)n2C (configuration not stated)	24	-1%	2%
COc1ccc(-n2c(CNC(=O)COc3ccc(Cl)cc3Cl)n[nH]c2=S)cc1	.	.	-11%
COc1cccc(C(CC(=O)NCC2CCCO2)NS(=O)(=O)c2ccc(C)cc2)c1OC (configuration not stated)	?	-3%	10%
CC(C)NC(=O)NC(=O)COC(=O)c1ncc(Cl)c(Cl)c1Cl	.	.	-1%
COc1cc(NC(C)CCCN)c2ncccc2c1Oc1ccccc1 (configuration not stated)	-24	-4%	-4%
CC(C)Oc1cccc(C(=O)NC(=S)Nc2ccc3c4c(cccc24)CC3)c1	22	.	-8%
COc1ccccc1N1CCN(CCCCNS(=O)(=O)c2cccc3c(N(C)C)cccc23)CC1	.	-15%	?
C=C(C[C@]1(C(=O)OC)CC2(CC=C(C)C)C(=O)C(C(=O)CC(C)C)=C(O)C(CC=C(C)C)(C1)C2=O)C(=O)OC (some centres not stated)	.	-12%	5%
SMILES	PNC inhibitor	HPGD inh	ALDH1A1 block
O=C(CCc1nnc(-c2ccccc2)o1)NC1CCCCC1	.	.	1%
COc1ccc(C(=O)Oc2cc(/C=N/NS(=O)(=O)c3ccccc3)ccc2OC)cc1	-15	-22%	3.2µM*
O=C(COC(=O)c1cccc(F)c1)Nc1cccnc1Cl	.	.	5%
Cc1ccc(C)n1N1C(=O)/C(=C\c2ccc(Cl)cc2)SC1=S	72	-16%	?
Nc1ncnc2c1cnn2-c1ccccc1	6	-29%	?
O=[N+]([O-])c1ccc(-c2ccc(S(=O)(=O)NCCN3CCCC3)cc2)cc1	.	.	-1%
O=c1ccn(CCc2c[nH]c3ccccc23)c2c1CCCC2	.	.	14µM*
CC(C)CCNC(=O)CNC(=O)c1cccs1	-10	-1%	5%
COc1cccc(C2c3c(oc4ccccc4c3=O)C(=O)N2CCCN2CCOCC2)c1 (configuration not stated)	?	-11%	?
Cc1ccc(C(=O)COc2nc(C)nc3ccccc23)cc1	.	.	-2%
Cn1nnnc1SCC(=O)Nc1c(Cl)cccc1Cl	-26	22µM*	-9%
C[C@](N)(Cc1ccc(O)cc1)C(=O)O	.	-5%	4%
Cc1ccc(C(=O)CNc2ccccc2C)cc1	?	-10%	11µM*
O=C(Nc1ccccc1)N1CC2(CCN(C(=O)c3cnccn3)CC2)C1	.	-8%	13%
CCn1nc(C)c(NC(=O)CCSc2nc(-c3ccco3)cc(C(F)(F)F)n2)c1C	-11	?	28µM*
